Records with an inconclusive call do not appear. The source made the active and inactive calls. How the source made its calls, unless noted: active means hit-call score of the fitted dose curve at least 0.9, where 1 is the maximum; inactive means score below 0.9.
Key:
[1] = ATG_PXRE_CIS: Attagene CIS-FACTORIAL HepG2 Assay for human Pregnane X Receptor Element (PXRE) (AID 2282957); details: HepG2 Attagene CIS-FACTORIAL PXRE reporter, mRNA; actives raise or lower the signal
Summary of the method: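 Reporter transcripts under endogenous PXR-responsive cis-regulation quantified from total RNA of transfected HepG2 cells 24 h post-dosing, via RT-PCR with fluorescent primer extension and capillary electrophoresis. Gain or loss of signal fitted against DMSO baseline.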

[2] = ATG_PPRE_CIS: Attagene CIS-FACTORIAL HepG2 Assay for human Peroxisome Proliferator-activated Response Element (PPRE) (AID 2282958); details: HepG2 PPRE cis-element reporter, Attagene transcription factor profiling; actives raise or lower the signal
Summary of the method: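 Transcript-level reporter induction in transfected HepG2 cells after 24 h chemical exposure, quantified by fluorescence from RT-PCR products separated by capillary electrophoresis.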

[3] = ATG_RORE_CIS: Attagene CIS-FACTORIAL HepG2 Assay for human RAR-related Orphan Receptor Element (RORE) (AID 2282959); details: HepG2 Attagene cis-factorial RORE reporter, mRNA; actives raise or lower the signal
Summary of the method: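 Multiplexed reporter assay measuring mRNA induction from a cis promoter element in transiently transfected HepG2 cells after 24 h treatment. Detection via RT-PCR and capillary electrophoresis fluorescence; DMSO serves as baseline.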

[4] = ATG_Sox_CIS: Attagene CIS-FACTORIAL HepG2 Assay for human SRY-box transcription factor (SOX) (AID 2282960); details: HepG2 Attagene cis-factorial SOX reporter, mRNA; actives raise or lower the signal
Summary of the method: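 Cells were transfected with reporter constructs under cis-regulatory promoters, then exposed to chemicals for 24 h. Reporter transcripts were quantified by fluorescence after RT-PCR and capillary electrophoresis; activity was fitted in both directions against DMSO.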

[5] = target: Transcription factor Sp1 (Homo sapiens) (UniProt P08047); experiment: ATG_Sp1_CIS: Attagene CIS-FACTORIAL HepG2 Assay for human Specificity Protein 1 (Sp1) (AID 2282961); details: HepG2 Sp1 cis-reporter transcription, actives raise or lower the signal
Summary of the method: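 Measures mRNA induction of an Sp1-linked reporter in HepG2 cells 24 h post-dosing. Multiplexed reporters read by RT-PCR and capillary electrophoresis; DMSO serves as negative control and baseline.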

[6] = ATG_SREBP_CIS: Attagene CIS-FACTORIAL HepG2 Assay for human Sterol Regulatory Element Binding (SREBP) (AID 2282962); details: HepG2 Attagene cis-factorial SREBP reporter, mRNA; actives raise or lower the signal
Summary of the method: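 Readout: fluorescent reporter-transcript peaks resolved by capillary electrophoresis after RT-PCR. Cells were human HepG2 carrying transfected cis-promoter reporter constructs, dosed for 24 h. Gain or loss of signal was fitted against DMSO controls.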

[7] = ATG_TA_CIS: Attagene CIS-FACTORIAL HepG2 Assay for human TA Basal Promoter (AID 2282964); details: HepG2 Attagene CIS-factorial TA basal promoter reporter; actives raise or lower the signal
Summary of the method: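 HepG2 cells transiently transfected with multiple reporter units under cis promoter elements, reporting endogenous transcription factor activity; this endpoint tracks the TA basal promoter as background control. Reporter mRNA after 24 h dosing measured by RT-PCR/capillary electrophoresis; bidirectional fits versus DMSO.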

[8] = ATG_TCF_b_cat_CIS: Attagene CIS-FACTORIAL HepG2 Assay for human T-Cell-Factor with beta-catenin (TCF/b-cat) (AID 2282965); details: HepG2 TCF/beta-catenin cis-reporter transcription, actives raise or lower the signal
Summary of the method: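 Endogenous TCF/LEF activity read as reporter transcript level via RT-PCR and capillary electrophoresis fluorescence in transfected HepG2, 24 h exposure; gain or loss of signal fitted against DMSO controls.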

[9] = ATG_TAL_CIS: Attagene CIS-FACTORIAL HepG2 Assay for human TAL Basal Promoter (AID 2282966); details: HepG2 Attagene cis-factorial TAL promoter reporter; actives raise or lower the signal;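 further: background control endpoint measuring basal TAL promoter reporter mRNA not a specific factor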
Summary of the method: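 Background-control endpoint: basal TAL promoter reporter transcripts in transiently transfected HepG2, measured 24 h after dosing. Read-out by RT-PCR with fluorescent primer extension and capillary electrophoresis; gain or loss of signal fitted relative to DMSO.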

[10] = target: Nuclear receptor subfamily 1 group I member 3 (Homo sapiens) (UniProt Q14994); experiment: ATG_CAR_TRANS: Attagene TRANS-FACTORIAL HepG2 Assay for human Constitutive Androstane Receptor (CAR) (AID 2282969; active means hit-call score of the fitted dose curve at least 0.9, where 1 is the maximum;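 further: activators raise reporter mRNA above DMSO so AC50 marks induction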); details: HepG2 Attagene TRANS-FACTORIAL CAR reporter
Summary of the method: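 Signal is reporter mRNA induction relative to DMSO, measured 24 h after dosing by RT-PCR with fluorescent primer extension and capillary electrophoresis. Human HepG2 liver cells carried transiently transfected chimeric NR-Gal4/GAL4-UAS reporter constructs.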

[11] = target: Estrogen receptor (Homo sapiens) (UniProt P03372); experiment: ATG_ERa_TRANS: Attagene TRANS-FACTORIAL HepG2 Assay for human Estrogen Receptor alpha (ERa) (AID 2282970; active means hit-call score of the fitted dose curve at least 0.9, where 1 is the maximum); details: HepG2 Attagene TRANS ERa GAL4 reporter, mRNA
Summary of the method: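 Reporter transcripts were measured 24 h after dosing by RT-PCR with fluorescent primer extension and capillary electrophoresis. The system is transiently transfected HepG2 expressing exogenous NR-Gal4 chimeras driving GAL4-UAS reporters; DMSO is the baseline.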

[12] = target: X-box-binding protein 1 (Homo sapiens) (UniProt P17861); experiment: ATG_Xbp1_CIS: Attagene CIS-FACTORIAL HepG2 Assay for human X-box Binding Protein 1 (XBP1) (AID 2282972); details: HepG2 XBP1 cis-element reporter, Attagene multiplex; actives raise or lower the signal
Summary of the method: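 Read-out: fluorescent reporter mRNA fragments resolved by capillary electrophoresis after RT-PCR. Human HepG2 liver cells carried transfected cis-promoter reporter units and were exposed to chemicals for 24 hours. Gain or loss of signal fitted relative to DMSO baseline.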

[13] = ATG_M_19_TRANS: Attagene TRANS-FACTORIAL HepG2 Assay for M19 Transcription Factor (Internal Marker) (AID 2282974; active means hit-call score of the fitted dose curve at least 0.9, where 1 is the maximum); details: HepG2 Attagene TRANS-FACTORIAL M19 internal marker reporter
Summary of the method: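 After transfection of HepG2 with GAL4-UAS-driven reporter constructs, cells are dosed for 24 h. Total RNA is reverse-transcribed, reporter sequences PCR-amplified and labelled, then HpaI-digested and sized by capillary electrophoresis.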

[14] = target: Signal transducer and activator of transcription 3 (Homo sapiens) (UniProt P40763); experiment: ATG_STAT3_CIS: Attagene CIS-FACTORIAL HepG2 Assay for human Signal Transducer and Activator of Transcription 3 (STAT3) (AID 2282963); details: HepG2, Attagene cis-factorial STAT3 reporter transcription; actives raise or lower the signal
Summary of the method: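 Readout is reporter transcript quantified by RT-PCR and capillary electrophoresis, with 6-FAM primer extension and HpaI digestion. Total RNA is taken 24 h after dosing transiently transfected HepG2 carrying cis-regulated reporter units. Bidirectional fit against DMSO.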

[15] = ATG_TGFb_CIS: Attagene CIS-FACTORIAL HepG2 Assay for human Transforming Growth Factor (TGF) (AID 2282967); details: HepG2 Attagene CIS TGFb reporter, mRNA transcription; actives raise or lower the signal
Summary of the method: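 HepG2 cells transiently transfected with cis-promoter-driven multiple reporter units measure endogenous TF activity; reporter mRNA quantified at 24 h by RT-PCR, FAM labeling, HpaI digestion and capillary electrophoresis. Bidirectional fit vs DMSO.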

[16] = ATG_VDRE_CIS: Attagene CIS-FACTORIAL HepG2 Assay for human Vitamin D Receptor Element (VDRE) (AID 2282968); details: HepG2 VDRE cis-reporter transcription, actives raise or lower the signal
Summary of the method: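 Readout is VDRE-driven reporter mRNA reflecting endogenous factor activity in human HepG2 cells, sampled 24 h post-dose. Quantification used labelled RT-PCR products separated by capillary electrophoresis; bidirectional analysis relative to DMSO.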

[17] = target: Steroid hormone receptor ERR1 (Homo sapiens) (UniProt P11474); experiment: ATG_ERRa_TRANS: Attagene TRANS-FACTORIAL HepG2 Assay for human Estrogen-Related Receptor alpha (ERRa) (AID 2282971; active means hit-call score of the fitted dose curve at least 0.9, where 1 is the maximum); details: HepG2 Attagene TRANS reporter, ERRa transactivation
Summary of the method: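 Reporter transcripts from ERRa-Gal4 chimera activity measured in transiently transfected human HepG2 cells 24 hours after dosing, using RT-PCR with 6-FAM primer extension, HpaI digestion and capillary electrophoresis; DMSO is baseline.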

[18] = ATG_GAL4_TRANS: Attagene TRANS-FACTORIAL HepG2 Assay for GAL4 (Internal Marker) (AID 2282976; active means hit-call score of the fitted dose curve at least 0.9, where 1 is the maximum); details: HepG2 Attagene TRANS GAL4 internal marker reporter
Summary of the method: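 In transfected human HepG2 liver cells dosed 24 h, GAL4 reporter mRNA serves as a baseline marker. Detection by RT-PCR with fluorescent capillary electrophoresis, activity fitted upward relative to DMSO.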

[19] = target: Estrogen-related receptor gamma (Homo sapiens) (UniProt P62508); experiment: ATG_ERRg_TRANS: Attagene TRANS-FACTORIAL HepG2 Assay for human Estrogen-Related Receptor gamma (ERRg) (AID 2282977; active means hit-call score of the fitted dose curve at least 0.9, where 1 is the maximum;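 further: hits increase reporter signal over DMSO so potencies reflect activators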); details: HepG2 Attagene TRANS reporter, ERRg transactivation
Summary of the method: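 Exogenous NR-Gal4 chimera activity measured as reporter transcript induction after 24 h in transiently transfected HepG2 cells. RNA reverse-transcribed, PCR-amplified, 6-FAM-labelled and resolved by capillary electrophoresis; increase over DMSO baseline.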

Measured: AC50

Transcription factor Sp1 (Homo sapiens), sequence (P08047 whole entry, looked up): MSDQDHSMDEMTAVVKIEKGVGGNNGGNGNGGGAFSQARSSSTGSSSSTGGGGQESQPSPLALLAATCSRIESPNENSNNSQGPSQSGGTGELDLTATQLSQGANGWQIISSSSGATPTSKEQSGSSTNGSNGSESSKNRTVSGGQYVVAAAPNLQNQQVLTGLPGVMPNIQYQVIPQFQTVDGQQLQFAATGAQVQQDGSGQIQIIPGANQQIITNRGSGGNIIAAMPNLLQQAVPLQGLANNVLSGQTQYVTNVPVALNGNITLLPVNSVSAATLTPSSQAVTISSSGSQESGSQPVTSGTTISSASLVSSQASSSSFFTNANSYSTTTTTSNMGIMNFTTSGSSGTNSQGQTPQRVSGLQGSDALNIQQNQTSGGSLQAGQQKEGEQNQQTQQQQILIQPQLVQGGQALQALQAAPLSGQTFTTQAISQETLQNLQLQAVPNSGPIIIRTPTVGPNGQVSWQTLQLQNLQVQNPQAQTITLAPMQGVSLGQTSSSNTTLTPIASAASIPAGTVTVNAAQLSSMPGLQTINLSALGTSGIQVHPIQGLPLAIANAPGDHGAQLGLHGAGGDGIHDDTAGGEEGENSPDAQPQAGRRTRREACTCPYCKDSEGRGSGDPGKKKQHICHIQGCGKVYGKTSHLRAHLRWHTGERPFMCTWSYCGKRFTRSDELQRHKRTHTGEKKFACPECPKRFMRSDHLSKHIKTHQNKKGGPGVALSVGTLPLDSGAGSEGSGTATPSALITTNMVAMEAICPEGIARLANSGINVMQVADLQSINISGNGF
Signal transducer and activator of transcription 3 (Homo sapiens), sequence (P40763 whole entry, looked up): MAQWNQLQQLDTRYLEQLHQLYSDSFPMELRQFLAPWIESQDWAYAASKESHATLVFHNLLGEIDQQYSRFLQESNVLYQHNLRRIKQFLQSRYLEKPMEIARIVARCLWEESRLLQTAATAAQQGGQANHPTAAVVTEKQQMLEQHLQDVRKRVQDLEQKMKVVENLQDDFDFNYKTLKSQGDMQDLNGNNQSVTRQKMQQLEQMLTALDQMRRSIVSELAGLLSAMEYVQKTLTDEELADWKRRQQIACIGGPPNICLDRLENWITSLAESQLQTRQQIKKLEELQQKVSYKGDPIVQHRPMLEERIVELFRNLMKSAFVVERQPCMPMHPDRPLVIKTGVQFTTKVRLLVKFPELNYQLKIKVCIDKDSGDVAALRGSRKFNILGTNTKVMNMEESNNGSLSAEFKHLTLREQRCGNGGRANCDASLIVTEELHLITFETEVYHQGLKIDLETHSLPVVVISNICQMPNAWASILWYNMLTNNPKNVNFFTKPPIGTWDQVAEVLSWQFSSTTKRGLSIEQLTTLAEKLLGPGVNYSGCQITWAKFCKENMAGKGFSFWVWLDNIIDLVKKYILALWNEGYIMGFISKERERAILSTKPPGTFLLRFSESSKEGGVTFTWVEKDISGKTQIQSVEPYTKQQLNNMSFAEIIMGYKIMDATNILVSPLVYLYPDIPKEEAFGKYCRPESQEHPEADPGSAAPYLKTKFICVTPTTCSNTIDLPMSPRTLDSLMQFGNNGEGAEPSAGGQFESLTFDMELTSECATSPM
Nuclear receptor subfamily 1 group I member 3 (Homo sapiens), sequence (Q14994 whole entry, looked up, the tested form may be a part): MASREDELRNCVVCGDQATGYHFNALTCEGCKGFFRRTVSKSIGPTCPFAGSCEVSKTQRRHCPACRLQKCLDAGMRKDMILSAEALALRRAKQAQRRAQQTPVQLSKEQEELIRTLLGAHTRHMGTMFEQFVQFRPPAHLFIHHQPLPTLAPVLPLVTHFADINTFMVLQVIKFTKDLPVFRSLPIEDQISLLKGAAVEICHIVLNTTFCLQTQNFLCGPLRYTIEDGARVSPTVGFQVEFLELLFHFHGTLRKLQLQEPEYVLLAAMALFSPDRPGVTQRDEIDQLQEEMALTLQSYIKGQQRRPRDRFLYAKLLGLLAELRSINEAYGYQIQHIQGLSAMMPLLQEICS
Steroid hormone receptor ERR1 (Homo sapiens), sequence (P11474 whole entry, looked up, the tested form may be a part): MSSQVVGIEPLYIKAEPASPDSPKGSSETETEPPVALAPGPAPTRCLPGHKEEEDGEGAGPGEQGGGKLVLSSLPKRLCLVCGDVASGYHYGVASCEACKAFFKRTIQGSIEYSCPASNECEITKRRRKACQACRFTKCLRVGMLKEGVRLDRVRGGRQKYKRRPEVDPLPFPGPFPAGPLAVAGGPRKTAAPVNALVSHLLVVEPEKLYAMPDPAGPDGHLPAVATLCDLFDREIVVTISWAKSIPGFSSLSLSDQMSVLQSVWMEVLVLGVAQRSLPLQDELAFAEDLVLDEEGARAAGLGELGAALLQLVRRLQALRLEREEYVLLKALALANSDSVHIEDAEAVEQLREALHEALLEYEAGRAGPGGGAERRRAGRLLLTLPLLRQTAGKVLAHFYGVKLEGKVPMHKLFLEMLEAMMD
Estrogen receptor (Homo sapiens), sequence (P03372 whole entry, looked up, the tested form may be a part): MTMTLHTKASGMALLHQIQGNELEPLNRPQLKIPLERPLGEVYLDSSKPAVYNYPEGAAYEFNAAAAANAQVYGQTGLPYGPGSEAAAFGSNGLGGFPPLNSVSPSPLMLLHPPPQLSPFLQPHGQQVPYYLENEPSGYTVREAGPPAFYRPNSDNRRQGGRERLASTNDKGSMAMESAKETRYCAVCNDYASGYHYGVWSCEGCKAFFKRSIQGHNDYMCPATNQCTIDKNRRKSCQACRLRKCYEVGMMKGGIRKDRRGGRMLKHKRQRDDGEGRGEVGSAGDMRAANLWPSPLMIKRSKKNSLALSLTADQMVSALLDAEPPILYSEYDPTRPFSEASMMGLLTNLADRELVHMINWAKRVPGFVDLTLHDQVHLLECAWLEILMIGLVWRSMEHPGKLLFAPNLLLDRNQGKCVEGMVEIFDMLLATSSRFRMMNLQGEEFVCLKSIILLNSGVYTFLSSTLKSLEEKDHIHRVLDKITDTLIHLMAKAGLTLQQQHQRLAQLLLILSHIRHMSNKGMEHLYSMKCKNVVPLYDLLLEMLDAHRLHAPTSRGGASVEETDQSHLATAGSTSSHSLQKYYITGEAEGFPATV
X-box-binding protein 1 (Homo sapiens), sequence (P17861 whole entry, looked up, the tested form may be a part): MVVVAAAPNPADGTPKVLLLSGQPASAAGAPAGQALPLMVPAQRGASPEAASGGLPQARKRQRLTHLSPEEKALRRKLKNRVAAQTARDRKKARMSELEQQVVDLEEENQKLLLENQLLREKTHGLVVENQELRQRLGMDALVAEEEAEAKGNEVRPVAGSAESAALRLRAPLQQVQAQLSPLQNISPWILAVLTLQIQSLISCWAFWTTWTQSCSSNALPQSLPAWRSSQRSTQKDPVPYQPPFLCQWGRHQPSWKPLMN
Estrogen-related receptor gamma (Homo sapiens), sequence (P62508 whole entry, looked up, the tested form may be a part): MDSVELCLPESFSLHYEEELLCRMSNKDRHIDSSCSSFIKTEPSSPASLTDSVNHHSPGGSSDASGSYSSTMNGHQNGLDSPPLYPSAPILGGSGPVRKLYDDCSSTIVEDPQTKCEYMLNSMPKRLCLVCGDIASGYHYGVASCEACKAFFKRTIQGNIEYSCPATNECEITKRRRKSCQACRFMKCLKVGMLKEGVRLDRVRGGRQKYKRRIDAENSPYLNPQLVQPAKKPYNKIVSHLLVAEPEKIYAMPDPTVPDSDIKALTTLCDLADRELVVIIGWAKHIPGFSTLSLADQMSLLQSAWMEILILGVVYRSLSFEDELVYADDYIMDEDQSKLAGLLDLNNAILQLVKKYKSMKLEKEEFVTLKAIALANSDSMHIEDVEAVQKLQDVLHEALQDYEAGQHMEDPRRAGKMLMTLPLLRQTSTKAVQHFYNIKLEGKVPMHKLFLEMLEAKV

Clc1nc(C(Cl)(Cl)Cl)c(Cl)c(Cl)c1Cl
inactive: [2] | [3] | [4] | [5] | [7] | [10] | [11] | [12] | [13]
active: [1] 39.4 µM | [6] 52.5 µM | [8] 62.7 µM | [9] 57.2 µM

O=C1O[C@@H]2[C@@H](O)[C@H](O)O[C@@H]2[C@H]1O
inactive: [1] | [3] | [4] | [5] | [6] | [14] | [7] | [8] | [9] | [15] | [16] | [10] | [11] | [17] | [12]

CC[C@]12CCCN3CCc4c(n(c5ccccc45)[C@@](O)(C(=O)OC)C1)[C@@H]32
active: [1] 7.96 µM
inactive: [5] | [14] | [7] | [8] | [9] | [15] | [16] | [17] | [12] | [18] | [19]

CC1(C)CCC(C)(C)c2cc(C(=O)Nc3ccc(C(=O)O)cc3)ccc21
active: [1] 53.9 µM | [2] 43.7 µM | [3] 32.7 µM | [7] 27.7 µM | [8] 48.2 µM | [16] 27.8 µM
inactive: [4] | [5] | [6] | [14] | [9] | [15] | [12]

CC(C)(COC(=O)c1ccccc1)COC(=O)c1ccccc1
inactive: [2] | [4] | [5] | [6] | [14] | [7] | [8] | [9] | [10] | [12]
active: [1] 34.7 µM | [15] 100 µM

Cc1ccc(Nc2ccc(O)c3c2C(=O)c2ccccc2C3=O)cc1
inactive: [2] | [3] | [4] | [5] | [14] | [7] | [8] | [9] | [15] | [16] | [10] | [11] | [12] | [13]
active: [1] 4.96 µM

CCCCN
inactive: [1] | [2] | [3] | [4] | [5] | [6] | [14] | [7] | [8] | [9] | [15] | [16] | [10] | [12] | [13] | [18]

NCCNCCN
inactive: [1] | [2] | [3] | [4] | [5] | [6] | [14] | [7] | [8] | [9] | [15] | [16] | [10] | [17] | [13] | [18]

c1ccc2[nH]ccc2c1
inactive: [2] | [3] | [4] | [5] | [6] | [14] | [7] | [8] | [9] | [15] | [12] | [18]
active: [1] 29.9 µM

CCCCCCCCCCCCN(CCCCCCCCCCCC)CCCCCCCCCCCC
inactive: [1] | [2] | [3] | [4] | [5] | [6] | [14] | [8] | [9] | [15] | [16] | [10] | [12] | [13]

C[Si](O[Si](C)(C)C)O[Si](C)(C)C
inactive: [2] | [3] | [4] | [5] | [6] | [14] | [7] | [8] | [9] | [15] | [16] | [10] | [12] | [13]
active: [1] 13.4 µM

O=C(OCc1ccccc1)C(=O)OCc1ccccc1
inactive: [1] | [2] | [3] | [6] | [14] | [7] | [8] | [9] | [15] | [16] | [11] | [12] | [18]

OCc1cccnc1
inactive: [3] | [4] | [5] | [6] | [14] | [7] | [8] | [9] | [15] | [10] | [11] | [12] | [13] | [18]

O=C(O)c1cn(C2CC2)c2cc(N3CCNCC3)c(F)cc2c1=O
inactive: [2] | [3] | [4] | [5] | [6] | [14] | [7] | [8] | [9] | [15] | [12] | [13] | [18]

O=C(O)C[C@H](O)C[C@H](O)/C=C/c1c(C2CC2)nc2ccccc2c1-c1ccc(F)cc1
active: [1] 4.9 µM | [6] 0.0712 µM
inactive: [2] | [4] | [5] | [14] | [7] | [8] | [9] | [15] | [11] | [17] | [12] | [18]

O=C(O)c1cccc(C(F)(F)F)c1
inactive: [1] | [2] | [3] | [4] | [7] | [8] | [9] | [15] | [16] | [10] | [11] | [12] | [18] | [19]

From PubChem BioAssay (EPA / NIEHS)
